Compound activity as filed in PubChem.
TNFa cytotox: HUVEC cytotoxicity counter-screen, TNF alpha stimulated. HUVEC TNFalpha-stimulated, Hoechst cell count, imaging. cell count reduction, % at 2 µM. hit rate 0.17% among 93,000. AID 848;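 active means cell count reduction exceeding the screen mean by over 5 SD, scaled to untreated wells per plate, cut at about 78% in these data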;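 further: cells counted after 24 h of TNF alpha exposure following the 1 h pretreatment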
VCAM1 TNFa inh: reduces TNF alpha induced VCAM1 expression in HUVEC; HUVEC TNFa-induced VCAM-1 immunofluorescence, high-content imaging; inhibition, % at 2 µM; hit rate 0.48% among 95,000; AID 802;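 active means inhibition above the batch mean plus 3 SD, with images confirmed as a hit by eye, cut at about 37% in these data; inconclusive means inhibition above that limit but hit not confirmed in images; inactive means inhibition not above that limit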;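 further: 0% = TNF-stimulated DMSO wells and 100% = unstimulated control wells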
IL1B NFkB inh: blocks IL-1B driven NFkB nuclear translocation in HUVEC cells | hit rate 0.43% among 94,000 | inhibition, % at 2 µM | HUVEC IL-1B NFkB p65 nuclear translocation imaging;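 active means inhibition above about 30% together with a positive call from visual inspection of the well image, limit read from the data; inconclusive means inhibition above a set limit but visual check negative; inactive means inhibition not above a set limit, visual check negative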;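 further: nuclear over cytoplasmic p65 intensity ratio measured by imaging; 0% = IL-1B stimulated DMSO wells and 100% = unstimulated DMSO wells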
Phagocyt inh: blocks phagocytosis by macrophages; AID 1029; inhibition, % at 5 µM; J774A.1 macrophage IgG-bead phagocytosis, imaging; hit rate 0.07% among 110,000;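 active means inhibition above the mean of the plate negative controls plus 5 SD, cut at about 13% in these data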;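 further: phagocytic index as fraction of beads internalized from green versus red external bead signal; plate controls were DMSO negative control for no effect and cytochalasin-D positive control for full effect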
NFkB transloc pot: enhances IL-1B driven NFkB nuclear translocation. AID 819. hit rate 0.3% among 94,000. HUVEC IL-1B NFkB p65 nuclear translocation imaging. activation, % at 2 µM;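 active means activation above 40%, about the mean plus 3 SD, also judged a hit on visual image review; inconclusive means activation above 40% but not a hit on visual review; inactive means activation not above 40% and no visual hit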;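 further: percent activation is computed from the nuclear over cytoplasmic p65 intensity ratio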
HUVEC tox IL1B: HUVEC cytotoxicity counter-screen, IL-1B stimulated; hit rate 0.41% among 94,000; HUVEC cell count loss, Hoechst imaging; cell count reduction, % at 2 µM; AID 845;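 active means cell count reduction more than 3 SD above the screen-wide mean, cut at about 70% in these data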;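 further: normalized per plate to untreated control cells as the no-loss baseline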
* hit, by the source's call; u = inconclusive; x = not tested or not shown; + = active, no number; [ ] = remark or other dose. This is a sample that favours compounds with a hit; in the whole collection about 1.2% have one here.

SMILES | TNFa cytotox | VCAM1 TNFa inh | IL1B NFkB inh | Phagocyt inh | NFkB transloc pot | HUVEC tox IL1B
O=C1C=C(Nc2ccc(Cl)cc2)CC(c2ccc(Cl)cc2)C1 (stereo not drawn) | 0 | 9 | -2 | x | 2 | -6
O=C(O)Cc1csc(NC(=O)c2ccco2)n1 | -19 | -11 | 12 | 3 | -12 | -17
S=C(NCCc1ccccn1)Nc1cccc(Cl)c1 | x | x | x | -5 | x | x
Cc1ccc(C(=O)COC(=O)C2CC(=O)N(c3nc(-c4ccccc4)cs3)C2)cc1 (stereo not drawn) | -20 | 12 | 8 | 0 | -9 | 9
COc1cc(S(=O)(=O)N2CCCCC2)ccc1NC(=O)c1ccc(F)cc1 | -1 | 11 | -34 | 2 | 34 | -26
CC(=O)NC(Cc1ccccc1)c1ccc2c(c1)OCCCO2 (stereo not drawn) | x | x | x | -1 | x | x
O=C(O)CNC(=O)c1ccccc1NC(=O)c1ccco1 | -11 | -4 | -29 | 0 | 29 | -73
O=C1c2ccccc2C(O)(Cc2ccccc2)N1C1CCCCC1 (stereo not drawn) | -19 | -23 | 37* | 1 | -37 | 92*
CCOC(=O)c1c(-c2ccccc2)nc2ccc(Cl)cn12 | -3 | 2 | -12 | x | 11 | -15
COc1cccc(C(=O)N2CCC(N3CC(C)OC(C)C3)CC2)c1 (stereo not drawn) | x | x | x | -4 | x | x
CCCCNc1ccc(S(N)(=O)=O)cc1[N+](=O)[O-] | x | x | x | 1 | x | x
CC12Cc3ccc4ccccc4c3C=C1C[N+](C)(C)C2 (stereo not drawn) | 3 | -14 | 49* | 0 | -49 | -3
COc1cccc(C(=O)Oc2cc(-c3ccccc3)no2)c1 | 2 | 4 | x | 165* | x | x
O=C(OCn1ncc(Cl)c(Cl)c1=O)c1ccc(C(F)(F)F)cc1 | 5 | 1 | 41* | x | -41 | 2
Cc1cc(C)c2c(=O)[nH]c(SCC(=O)NCc3ccccc3)nc2n1 | -24 | 14 | 46* | 2 | -46 | -9
CCC(=O)Nc1cccc(NC(=O)c2cc3ccccc3o2)c1 | 87* | 86* | -27 | 0 | 27 | -15
Cc1onc(-c2c(Cl)cccc2Cl)c1C(=O)NCC1CCCO1 (stereo not drawn) | -20 | 14 | -7 | -5 | 7 | 1
CCN(CC)C(=O)CSc1nnc(-c2ccccc2)n1-c1ccccc1 | -35 | 4 | 38* | -1 | -38 | -42
CC(C)CCNC(=S)Nc1ccc(Br)cc1 | x | x | x | 4 | x | x
O=C(c1sc2ccccc2c1Cl)N(Cc1ccccc1Cl)C1CCS(=O)(=O)C1 (stereo not drawn) | -9 | 15 | 11 | -2 | -11 | 10
CC1CCN(c2nc3c(c(=O)[nH]c(=O)n3C)n2CC(C)CSc2nnnn2-c2ccccc2)CC1 (stereo not drawn) | x | x | x | -5 | x | x
COc1ccc(Nc2cc(C)nc(N3CCOCC3)n2)cc1 | -29 | -15 | -106 | -3 | 106* | -18
Cc1ccc(S(=O)(=O)c2ccc(Cl)cc2)cc1S(=O)(=O)N(C)CC(=O)O | x | x | x | -5 | x | x
CCN(CC)S(=O)(=O)c1ccc(NC(=O)C(OC)c2ccccc2)cc1 (stereo not drawn) | -24 | -27 | 98* | -2 | -98 | 90*
COc1ccc(N2C(=O)C3CCCN3C2c2ccccc2F)cc1 (stereo not drawn) | -23 | 10 | -51 | 0 | 51* | 0
SMILES | TNFa cytotox | VCAM1 TNFa inh | IL1B NFkB inh | Phagocyt inh | NFkB transloc pot | HUVEC tox IL1B
COc1ccc(NC(=O)CSc2nnc(NC(=O)c3ccc(S(=O)(=O)N4CCOCC4)cc3)s2)cc1 | x | x | x | 2 | x | x
Cc1noc(C)c1S(=O)(=O)N1CCCCC1 | -14 | 1 | 8 | x | -8 | -2
CC1CCN(c2c(NCc3ccc(C(=O)N4CCc5ccccc54)cc3)c(=O)c2=O)CC1 | -21 | 22 | -118 | x | 118* | -3
CN1CCC2(CC1)N=C(c1ccc(F)cc1)C(=S)N2C(=O)c1ccc(C(C)(C)C)cc1 | x | x | x | -7 | x | x
Cc1ccccc1NC1=C/C(=N\S(=O)(=O)c2cccs2)c2ccccc2C1=O | 32 | 86* | -15 | 0 | 15 | -24
Cc1nn(Cc2ccccc2)c(C)c1NC(=O)CSc1nc(C2CC2)nc2c1cnn2-c1ccccc1 | -1 | -1 | 46* | 0 | -47 | -10
Cc1ccc(S(=O)(=O)N2CCSC2C(=O)O)cc1 (stereo not drawn) | 3 | 0 | 7 | x | -7 | 75*
O=C(NC1CCCC1)C1C2C=CC(C2)C1C(=O)N1CCOCC1 (stereo not drawn) | -24 | -9 | -1 | 1 | 1 | 83*
Cc1noc(C)c1S(=O)(=O)N1CCN(C(c2ccccc2)c2ccc(Cl)cc2)CC1 (stereo not drawn) | 86* | -16 | 2 | 0 | -2 | -53
O=C(COC(=O)c1cnc(Cl)c(Cl)c1)Nc1ccc(S(=O)(=O)N2CCCC2)cc1 | x | x | x | -4 | x | x
FC(F)Oc1ccc(NC(=S)NCc2ccccc2)cc1Cl | 0 | 22 | 30* | x | -30 | -18
Cc1sc(NC(=O)CN(Cc2ccc(F)cc2)C(=O)C(C)(C)C)c(C(N)=O)c1C | x | x | x | -7 | x | x
Cc1ccccc1-c1noc(CCC(=O)NCC2CCCO2)n1 (stereo not drawn) | 1 | 7 | -4 | -2 | 4 | 84*
Cc1nn(C)c(C)c1NC(=O)CSc1nc(Cc2ccccc2)nc2c1cnn2-c1ccccc1 | -16 | 8 | 4 | x | -4 | -25
CC(/C=N/NC(=O)c1cc(-c2ccncc2)nc2ccccc12)=C\c1ccco1 | 65 | 87* | 30 | 2 | -30 | 40
CCOC(=O)c1[nH]c2cc3c(cc2c1NC(=O)CN1CCC(C)CC1)OCO3 | -22 | 12 | 98* | x | -98 | 86*
Cc1ccc(C)c(/C(O)=C2/C(=O)C(=O)N(CCN3CCOCC3)C2c2ccc(C)o2)c1 (stereo not drawn) | -12 | -3 | -107 | -2 | 107* | -6
O=C(NC1CCCC1)C(c1ccccc1)N(C(=O)c1ccno1)c1ccccc1 (stereo not drawn) | -20 | 8 | 46* | x | -46 | 73*
CCOC(=O)c1ccc2[nH]c3c(c2c1)CCCC3C(=O)OCC (stereo not drawn) | -18 | 6 | -6 | 1 | 6 | -17
CCOc1cc(C2CC(=O)N3CN(C4CCCCC4)CSC3=C2C#N)ccc1O (stereo not drawn) | 82* | 38 | 3 | 0 | -3 | 29
CCC(/C=C1\Sc2ccc(OC)cc2N1CCO)=C\c1sc2ccc(OC)cc2[n+]1CCO | x | x | x | +[fluoresces] | x | x
CC(=O)Nc1ccc(NC(=O)CSCCc2ccccn2)cc1 | 1 | -7 | 49* | 0 | -49 | -7
COc1ccc(C2C3C(C)=NN=C3CC(C)(O)C2C(C)=O)cc1 (stereo not drawn) | x | x | x | -6 | x | x
S=c1[nH]nc(-c2cccnc2)n1/N=C/C=C/c1ccccc1 | x | x | x | -4 | x | x
